High-throughput results deposited in PubChem by Johns Hopkins Ion Channel Center.
KCNQ2 enhance: KCNQ2 (rat) channel potentiation. O88943. CHO-K1 KCNQ2, FluxOR thallium flux fluorescence; stronger effect = higher value. B-score at 10 µM. hit rate 0.54% among 310,000. AID 2239;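 active = fluorescence ratio B-score at least 3 SD of library B-scores, with initial fluorescence B-score within 3 of them, cut at about 5.3 in these data; same plate scores as AID 2156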;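 note: B-score of peak minus minimum over baseline fluorescence ratio after K+ and Tl+ stimulus; positive B-score means potentiation of KCNQ2 with more thallium influx and brighter signal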
KCNQ2 inh: KCNQ2 (rat) channel inhibition; O88943; CHO-K1 KCNQ2, FluxOR thallium flux, 20 min; stronger effect = lower value; B-score at 10 µM; hit rate 1.1% among 310,000;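 active = fluorescence ratio B-score at most minus 3 library SDs, with starting brightness B-score within 2 library SDs, cut at about -5.5 in these data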
Active calls of the source: *; i = inactive; / = no result given. Hits are enriched below; roughly 1.6% of the tested compounds scored in any of these assays.

SMILES | KCNQ2 enhance | KCNQ2 inh
CC(Oc1ccccc1)C(=O)Nc1nnc(C2CCCCC2)s1 (stereo not given) | 1.2 | i
Cc1cccc(CS(=O)(=O)c2ncc(Cl)c(C(=O)NCc3ccccc3)n2)c1 | / | i
Oc1[nH]c2c(Cl)cc(Cl)cc2c1N=NC(=S)NCC1CCCO1 (stereo not given) | 11* | i
Cc1ccc(N2CC(C(=O)Nc3ccc(S(=O)(=O)Nc4ncccn4)cc3)CC2=O)cc1C (stereo not given) | 1.3 | i
Cc1nc(N2CCN(c3ccccn3)CC2)c2c(C)c(C(=O)Nc3ccc(Br)cc3C)sc2n1 | -6 | -6*
CN(Cc1ccccc1)C(=O)CSc1nc2ccccc2c(=O)n1Cc1ccco1 | / | i
C[C@H](NCc1c[nH]c2ccccc12)c1ccccc1 | / | i
Cc1ccc(COc2cccc3c2CCN(Cc2ccc(F)cc2)C3=O)cc1 | / | i
CCOC(=O)C1=C(N)Oc2ccc3ccccc3c2C1c1ccc(O)c(OC)c1 (stereo not given) | / | i
Cc1ccc(NC(=O)N(Cc2ccco2)Cc2cc3cc(C)cc(C)c3nc2Cl)cc1 | -6.8 | -6.8*
CCOc1ccc(N(CC(=O)NN=C2CCCC2)S(C)(=O)=O)cc1 | / | i
COc1cccc(/C=N/NC(=O)c2c(-c3ccccc3)noc2C)c1OC | -7.3 | -7.3*
CC1(c2ccc(Cl)cc2Cl)NC(=O)N(CC(=O)Nc2ccc3[nH]c(=O)[nH]c3c2)C1=O (stereo not given) | / | i
CCc1cc2c(nc1CC)CCN(CC/C(C)=N/OC[C@H]1O[C@H](c3ccccc3)C=C[C@@H]1Oc1ccc(OC)cc1)C2 | / | i
O=C(OCC#CCSc1nnc(-c2ccccc2)o1)c1cccs1 | / | i
CC1=NN(C(=O)c2ccccc2Cl)C(O)(c2cccnc2)C1 (stereo not given) | 3.7 | i
COc1ccc(C)c(NC(=O)NCCc2cnc[nH]2)c1 | / | i
Fc1ccc(Br)cc1C1C=C(c2ccc(Br)s2)Nc2ncnn21 (stereo not given) | / | i
CN(CC(=O)Nc1cccc(F)c1)C(=O)c1ccccc1CCc1ccccc1 | -6.2 | -6.2*
CC(=O)c1cc2c(cc1NC(=O)Nc1cccc(Cl)c1)OCCO2 | -6.3 | -6.3*
Cc1ccc(S(=O)(=O)NCC(=O)Nc2cccc([N+](=O)[O-])c2)cc1 | 0.34 | i
CC(C)Cc1csc(NC(=O)c2ccc(Cl)cc2)c1C(=O)O | 5.6* | i
O=C(O)C(Cc1c[nH]c2ccccc12)N1C(=O)C2C3c4ccccc4C(c4ccccc43)[C@@H]2C1=O (stereo not given in full) | 0.21 | i
Cc1cc(NC(=O)c2nn(C)c(C)c2Br)no1 | 0.98 | i
C=C1CCN([C@@H](CC(C)C)C(=O)NCc2ccc(Cl)c(Cl)c2)S(=O)(=O)c2ccccc21 | / | i
SMILES | KCNQ2 enhance | KCNQ2 inh
COc1cccc(OC)c1C(=O)NC(=S)Nc1cc(-c2nc3ccccc3[nH]2)ccc1Cl | / | i
CC12CCC(c3c(C(=O)Nc4nccs4)nn(-c4ccccc4)c31)C2(C)C (stereo not given) | -8.3 | -8.3*
CC1C/C(=C\c2ccccc2[N+](=O)[O-])c2nc3ccccc3c(C(=O)O)c2C1 (stereo not given) | -5.8 | -5.8*
COC(=O)CSc1nn(-c2ccc(F)cc2)c(=S)s1 | / | i
O=C(C1=C[C@@H](c2csc3ccccc23)C[C@@H](OCc2ccc(CO)cc2)O1)N1CCN(Cc2ccccc2)CC1 | -6.2 | -6.2*
Cc1sc2nc[nH]c(=O)c2c1-c1ccc(F)cc1 | 1.1 | i
O=C(Nc1ccccc1Cl)c1ccccc1Cl | / | i
C=CCn1c(SCc2c(C)noc2C)nc2ccccc2c1=O | / | i
Cc1ccc(C)c2[nH]c(=O)c(CN(Cc3ccco3)C(=O)Nc3ccccc3)cc12 | -5.6 | -5.6*
C/C(=N\NC(=O)c1cc(C)oc1C)c1ccc2ccccc2c1 | / | i
O=C(Nc1ccccc1-c1ccccc1)c1ccccc1Br | -6.3 | -6.3*
Cc1ccc(NCc2nc3ccccc3n2C)c(C)c1 | -6.6 | -6.6*
CC(=O)Cn1nnc2sc3c(c2c1=O)CCC(C(C)(C)C)C3 (stereo not given) | / | i
COc1cc(/C=C/c2ccc3cccc(OC)c3n2)c(OC(C)=O)c([N+](=O)[O-])c1 | -5.6 | -5.6*
Clc1ccc(/C=N/Nc2nnc(-c3ncc[nH]3)c3ccccc23)cc1 | -5.7 | -5.7*
Cc1cc(C(F)F)nn1CC(=O)NCc1ccccc1F | / | i
CCOC(=O)C(Cc1ccc(O)cc1)NC(=O)CNC(=O)C1CCCN1C(=O)OC(C)(C)C (stereo not given) | / | i
Cc1cc(C(=O)OCC(=O)Nc2ccccc2)c(C)o1 | 1.4 | i
O=C(CSc1cn[nH]n1)Nc1cccc(C(F)(F)F)c1 | 0.06 | i
COC(=O)C1=CN(c2ccc(OC)cc2)C=C(C(=O)OC)C1c1ccc([N+](=O)[O-])cc1 | -5.6 | -5.6*
O=C1c2ccccc2C(=O)N1CCCCN(C(=O)c1ccc(Cl)s1)c1ccc(Cl)cc1 | -5.6 | -5.6*
O=C(Nc1cc(C(F)(F)F)ccc1-n1cncn1)c1ccc([N+](=O)[O-])o1 | / | i
COc1cc(/C=C2\SC(=S)N(NC(=O)c3ccccc3O)C2=O)ccc1O | / | i
O=C(COc1ccccc1)Nc1nnc(-c2ccc3c(c2)CCCC3)o1 | / | i
O=S(=O)(c1ccc(Cl)cc1)N1CCN=C1SCc1cccc(Cl)c1 | / | i
SMILES | KCNQ2 enhance | KCNQ2 inh
NC1=NC[C@H](Cc2ccc(O)cc2)N1CCCCC1CCCCC1 | 0.01 | i
CC[n+]1ccc(C(=O)NCc2ccccc2)cc1 | 0.17 | i
CC/C(C)=N/Nc1cccc([N+](=O)[O-])c1 | 0.7 | i
COc1ccc(OC)c(C(=O)CSc2nnc(Cc3cccs3)n2CCc2ccccc2)c1 | -7.1 | -7.1*
O=[N+]([O-])c1ccc(Nc2ccccc2F)nc1 | 5.3* | i
Cc1cccc(NC(=O)CSc2ncnc3sc(C)c(C)c23)n1 | 0.74 | i
Cc1ccc(CNC(=O)NCc2ccccc2)cc1 | 1.7 | i
COC(=O)c1cn(C(=O)c2cc(Br)ccc2Cl)c2ccccc12 | -6.1 | -6.1*
O=C(O)CCCCCNC(=O)c1cccc(Br)c1 | / | i
Cc1cc(C)c(NC(=O)Nc2ccccc2C)c(Cl)c1 | 0.11 | i
O=C(Nc1ccc(S(=O)(=O)NC2=NCCCCC2)cc1)c1ccc2ccccc2n1 | / | i
CC(=O)c1cccc(CN2CCC(C(=O)Nc3cccc(-c4ccn[nH]4)c3)CC2)c1 | 3.9 | i
COc1nc(C)cc(C)c1S(=O)(=O)c1ccc(Cl)cc1 | 0.07 | i
CC(NC(=O)NC1CCCCC1)c1ccccc1 (stereo not given) | 13* | i
CCOc1cc(N(CC)CC)ccc1/C=C(/C#N)c1nc2ccccc2[nH]1 | -8.4 | -8.4*
O=C1/C(=C/c2cccc3ccccc23)CCCc2ccccc21 | -6.6 | -6.6*
Cc1ccc(-c2cc(C(=O)N(C)Cc3cnn(C)c3C)c3cc(Br)ccc3n2)cc1 | / | i
CCOC(=O)CN1C(=O)C2(OCCCO2)c2cc(Br)ccc21 | 0.06 | i
O=C(c1ccccc1)n1c(=O)cc[nH]c1=O | 0.23 | i
COc1cccc(C(=O)NC(=S)Nc2ccc3c4c(cccc24)CC3)c1 | 0.83 | i
O=S(=O)(Nc1ccc2ccccc2n1)c1ccccc1 | 2.1 | i
